The results in this text go back to PubChem BioAssay (NCATS).

Each structure is given as a SMILES string. Unmarked numbers belong to inactive results. Inconclusive results are not listed. The source made the active and inactive calls. Unless noted, the call rests on the fitted dose curve; in most records, active means well fitted curve in either direction with a large enough effect (not every such curve was filed as active); inconclusive means small, poorly fitted or top-dose-only effect, or another doubt; inactive means flat fitted curve, though single readings scatter.

The target in assay [1] is Lysosomal acid glucosylceramidase (Homo sapiens) (UniProt P04062). Put plainly: Glucocerebrosidase-p2 (AID 348; in the data active means potency below about 10 µM; further: potency means the concentration at half of the fitted maximal effect). The note with it: purified GBA, blue fluorogenic substrate, 40 min. In a few lines:
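Compounds titrated from 0.6 nM upwards against 0.2 nM enzyme in pH 5.9 citric acid/KH2PO4, taurocholate, tween-20; blue fluorogenic substrate 80 uM, 40 min room temperature, stopped and read Ex 365/Em 440 for AC50.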

Assay [2] is described as follows: AP1 Signaling Pathway (AID 357).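 Further: ME-180 reporter cells stimulated with EGF at its EC50 level; on the % scale 0 is the no-effect control and ±100 the full control effect.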 Conditions: ME-180 AP-1-bla reporter, EGF-induced, beta-lactamase ratio, 5 h; at 7.69 µM (top of the series) unless noted. In a few lines: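 In this screen, ME-180 cells in Opti-MEM with 0.5% dialyzed FBS received EC50 EGF and compound titrations for 5 h. AP-1 reporter beta-lactamase was detected via CCF4 ratio, giving AC50 for positive and negative modulators.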

The nature of assay [3]: NFAT Signaling Pathway (AID 444).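 Further: carbachol stimulus at about its EC50 of 1 µM final; on the % scale 0 is the no-effect control and ±100 the full control effect.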 Conditions: Jurkat NFAT-bla M1, carbachol, beta-lactamase ratio, 5 h; at 7.69 µM (top of the series) unless noted. The method, boiled down:
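Jurkat cells carrying an NFAT-driven β-lactamase reporter and co-transfected muscarinic M1 receptor were treated with compound plus carbachol (1 uM final, an EC50 level) for 5 h at 37 °C. CCF4 loading followed for 1 h at RT; 460/530 nm ratio gave %activity.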

The nature of assay [4]: Stat Signaling Pathway (AID 446).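 Further: ME-180 cervical cancer cells given 40 pM IL-6 alongside compound; SIE-controlled beta-lactamase reporter measured as 460/530 nm FRET emission ratio; on the % scale 0 is the no-effect control and ±100 the full control effect.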 Conditions: ME-180 (cervical carcinoma) SIE beta-lactamase reporter, IL-6 stimulated, 5 h; at 7.69 µM (top of the series) unless noted. The method, boiled down:
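ME-180 SIE-bla cells; overnight plating; cpd + IL-6 40 pM, 5 h, 37 C; LiveBLAzer 2.5 h RT; 460/530 nm emission ratio. Normalized to 300 pM IL-6 and 125 nM JAK inhibitor controls.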

The target in assay [5] is Glucocorticoid receptor (Homo sapiens) (UniProt P04150). Put plainly: GR-GFP Redistribution (AID 450;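 active means compounds whose dose series gives a full or clear partial fitted curve of increased nuclear translocation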; further: potency means the concentration at half of the fitted maximal effect). Conditions: U2OS GR-GFP nuclear translocation, laser cytometry, 2 h.
For assay [6] the target is unchanged. Put plainly: GR-EFC Redistribution (AID 451; calls by dose curve; further: potency means the concentration at half of the fitted maximal effect). The note with it: CHO-K1 GR-EFC translocation, beta-gal luminescence, 2 h. The method, boiled down:
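CHO-K1 cells stably expressing nuclear-localized β-gal enzyme acceptor and GR fused C-terminally to the enzyme donor fragment; ligand-driven nuclear translocation restores β-gal by complementation. Compounds titrated up to 46 uM final, 2 h at 37 °C; luminescence read.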

Assay [7] deals with Mitogen-activated protein kinase 10 (Mus musculus) (UniProt Q61831). Put plainly: JNK3 AlphaScreen Assay (AID 530).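 Further: kinase came from lysate of stimulated human HepG2 cells; signal reports phosphorylation of biotinylated GST-cJun 1-79 at Ser73 with 10 µM ATP; on the % scale 0 is the no-effect control and ±100 the full control effect.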 Conditions: JNK3 lysate, c-Jun phosphorylation; series mostly up to 11.4 µM. The method, boiled down:
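JNK3 came from HepG2 lysates pre-activated with IL-1beta and TNF-alpha and phosphorylated biotinylated GST-cJun (1-79) at 10 uM ATP, pH 7.6, room temperature. Compounds were titrated. AlphaScreen signal used anti-phospho-cJun (Ser73) antibody.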

Assay [8] has as its target 3',5'-cyclic-AMP phosphodiesterase 4B (Homo sapiens) (UniProt Q07343). Put plainly: qHTS Assay for Inhibitors of PDE-IV (AID 607; active means well fitted activation curve with a large enough effect in the main read-out, with a control signal flat, not every such curve was filed as active; further: % of control where 0% means no effect). The note with it: HEK293 ACTOne CNG channel cells, membrane potential fluorescence; series mostly up to 22.9 µM. In a few lines:
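ACTOne HEK293 cells carry a modified cAMP-gated CNG channel and express endogenous PDE4; plated 1000 cells/well, compounds up to 22.9 uM final. Membrane-potential dye fluorescence (ex 535/em 590) was read; parental cells received 10 uM forskolin + 100 uM RO 20-1724.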

Assay [9] concerns the target Cytochrome P450 2C9 (Homo sapiens) (UniProt P11712). Put plainly: qHTS Assay for Inhibitors and Substrates of Cytochrome P450 2C9 (AID 883; active means well fitted inhibition curve with a large enough effect; further: potency means the concentration at half of the fitted maximal effect; nearly all actives have a fitted effect of over 60% in size). Conditions: recombinant CYP2C9, luciferin-H luminescence, 60 min; series mostly up to 11.4 µM. The method, boiled down: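 CYP2C9 deoxyluciferin hydroxylation, 37C, 60 min with NADPH regeneration; 10nM enzyme, 100uM Luciferin-H (KM). Glo detection reagent stopped reaction; luminescence normalized to sulphaphenazole (57uM) full inhibition.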

Chain of 3',5'-cyclic-AMP phosphodiesterase 4B (Homo sapiens) (Q07343 whole entry, looked up): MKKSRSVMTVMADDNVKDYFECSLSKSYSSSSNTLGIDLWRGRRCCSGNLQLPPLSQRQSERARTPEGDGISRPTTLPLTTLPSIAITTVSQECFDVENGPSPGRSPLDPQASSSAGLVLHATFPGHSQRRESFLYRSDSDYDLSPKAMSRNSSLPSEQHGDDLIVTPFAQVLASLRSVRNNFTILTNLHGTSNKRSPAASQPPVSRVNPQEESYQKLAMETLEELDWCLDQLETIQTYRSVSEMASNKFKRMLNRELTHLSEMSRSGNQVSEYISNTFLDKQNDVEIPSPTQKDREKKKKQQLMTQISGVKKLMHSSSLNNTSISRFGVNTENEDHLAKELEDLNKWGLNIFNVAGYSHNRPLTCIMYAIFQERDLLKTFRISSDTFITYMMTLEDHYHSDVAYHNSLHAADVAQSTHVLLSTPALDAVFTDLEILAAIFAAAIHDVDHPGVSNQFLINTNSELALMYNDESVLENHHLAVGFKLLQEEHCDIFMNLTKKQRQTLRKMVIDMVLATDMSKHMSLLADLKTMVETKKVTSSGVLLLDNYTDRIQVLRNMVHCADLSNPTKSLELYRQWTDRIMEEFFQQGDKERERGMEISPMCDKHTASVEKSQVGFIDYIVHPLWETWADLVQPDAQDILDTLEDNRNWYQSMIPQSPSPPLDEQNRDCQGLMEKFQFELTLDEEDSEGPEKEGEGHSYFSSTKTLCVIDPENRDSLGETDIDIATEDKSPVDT
Chain of Lysosomal acid glucosylceramidase (Homo sapiens) (P04062 whole entry, looked up): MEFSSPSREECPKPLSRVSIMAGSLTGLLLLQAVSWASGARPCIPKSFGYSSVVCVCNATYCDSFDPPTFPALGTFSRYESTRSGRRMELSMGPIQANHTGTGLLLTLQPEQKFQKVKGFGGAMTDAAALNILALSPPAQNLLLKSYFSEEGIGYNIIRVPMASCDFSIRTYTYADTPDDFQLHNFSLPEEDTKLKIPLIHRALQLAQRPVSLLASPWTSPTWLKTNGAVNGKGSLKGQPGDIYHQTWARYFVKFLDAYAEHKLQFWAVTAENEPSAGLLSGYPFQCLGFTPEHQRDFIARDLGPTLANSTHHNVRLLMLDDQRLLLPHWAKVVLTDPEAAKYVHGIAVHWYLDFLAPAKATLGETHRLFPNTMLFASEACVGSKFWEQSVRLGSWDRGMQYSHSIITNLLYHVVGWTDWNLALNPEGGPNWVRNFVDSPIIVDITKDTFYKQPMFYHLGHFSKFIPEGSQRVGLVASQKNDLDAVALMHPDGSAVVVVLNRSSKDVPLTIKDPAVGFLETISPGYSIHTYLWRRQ
Chain of Glucocorticoid receptor (Homo sapiens) (P04150 whole entry, looked up): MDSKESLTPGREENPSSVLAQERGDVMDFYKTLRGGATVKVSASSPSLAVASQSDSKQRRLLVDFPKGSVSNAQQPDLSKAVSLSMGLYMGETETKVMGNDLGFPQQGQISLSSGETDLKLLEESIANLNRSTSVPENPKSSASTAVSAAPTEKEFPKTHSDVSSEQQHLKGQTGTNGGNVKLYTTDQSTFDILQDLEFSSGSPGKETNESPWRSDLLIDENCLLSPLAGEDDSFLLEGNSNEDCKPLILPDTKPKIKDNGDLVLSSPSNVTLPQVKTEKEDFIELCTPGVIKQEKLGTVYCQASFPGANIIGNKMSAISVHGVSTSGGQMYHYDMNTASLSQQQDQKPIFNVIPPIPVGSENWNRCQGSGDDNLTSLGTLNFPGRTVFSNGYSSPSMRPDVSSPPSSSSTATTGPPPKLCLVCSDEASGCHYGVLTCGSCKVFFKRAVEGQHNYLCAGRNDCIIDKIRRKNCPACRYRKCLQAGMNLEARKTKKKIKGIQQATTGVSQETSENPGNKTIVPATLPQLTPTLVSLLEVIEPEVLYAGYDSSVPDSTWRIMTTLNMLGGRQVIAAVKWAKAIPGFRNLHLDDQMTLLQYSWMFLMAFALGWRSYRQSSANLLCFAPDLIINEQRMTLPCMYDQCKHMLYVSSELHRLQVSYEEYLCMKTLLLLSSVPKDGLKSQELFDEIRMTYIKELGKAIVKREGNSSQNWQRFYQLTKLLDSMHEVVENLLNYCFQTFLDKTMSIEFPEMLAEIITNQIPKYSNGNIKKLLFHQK
Chain of Cytochrome P450 2C9 (Homo sapiens) (P11712 whole entry, looked up): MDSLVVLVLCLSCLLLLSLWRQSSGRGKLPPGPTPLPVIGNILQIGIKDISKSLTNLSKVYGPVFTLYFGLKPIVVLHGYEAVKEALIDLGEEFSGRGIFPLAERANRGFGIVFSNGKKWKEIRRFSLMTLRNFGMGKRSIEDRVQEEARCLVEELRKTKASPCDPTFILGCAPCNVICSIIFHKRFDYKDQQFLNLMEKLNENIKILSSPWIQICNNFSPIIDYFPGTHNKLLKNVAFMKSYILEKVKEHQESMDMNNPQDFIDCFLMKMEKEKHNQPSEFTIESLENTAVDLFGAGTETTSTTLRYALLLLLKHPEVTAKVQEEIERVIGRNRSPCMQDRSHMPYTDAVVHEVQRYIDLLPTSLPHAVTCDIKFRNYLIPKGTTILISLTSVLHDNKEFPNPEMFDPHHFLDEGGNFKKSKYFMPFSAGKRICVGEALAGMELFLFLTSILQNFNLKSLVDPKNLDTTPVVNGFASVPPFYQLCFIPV

As for `C=C(C)CN(CC#N)CC(=C)C`, the Potency is more than 11.4 µM in [1], more than 46 µM in assay [5] and more than 9.22 µM in [6]. The activity change, negative = inhibition in assay [2] was 2.17%; in [3], 9.57%. In addition, the activity, negative = inhibition in [4] was 16.5%. Moreover, the Potency result in assay [7] and in assay [8] was “inactive” in each case.
Take `COC(=O)[C@@H]1C(O)[C@@H](C(=O)OC)[C@H](C)N(C)[C@@H]1C` (stereo not given in full): the Potency in assay [1] is more than 11.4 µM; in assay [5], more than 46 µM; in assay [6], more than 9.22 µM. Also, the activity change, negative = inhibition was 3.71% in [2] and 14.1% in assay [3]. For the same compound, the activity, negative = inhibition in assay [4] is -1.12%. Moreover, the Potency result in assay [7] and in assay [8] was “inactive” each time.
`CNC/C(Cl)=N/S(=O)(=O)c1ccc(C)cc1`: the values for the Potency in assay [1], in assay [5] and in [6] were more than 11.4 µM, more than 46 µM and more than 9.22 µM, respectively. The activity change, negative = inhibition in [2] was -4.53%; in [3] it was 8.45%. The activity, negative = inhibition in assay [4] was 2.28%. For the same compound, the Potency result in assay [7] and in assay [8] was “inactive” throughout.
Consider `CC(C)Cn1cnc2c(Sc3c([N+](=O)[O-])ncn3C)nc(N)nc21`, for which the Potency was more than 11.4 µM in assay [1], more than 46 µM in [5] and more than 9.22 µM in [6]. Besides, the activity change, negative = inhibition is -3.59% in assay [2] and -13.9% in [3]. The activity, negative = inhibition in assay [4] is 11.4%. The Potency entry in assay [7] and in [8] was “inactive” each time.
Consider `Nc1ccn([C@H]2O[C@H](CO)[C@@H]3[O][Sn]([c]4ccccc4)([c]4ccccc4)[O][C@H]32)c(=O)n1`, for which the Potency in assay [1] was more than 11.4 µM; in assay [5], more than 46 µM; in assay [6] it was more than 9.22 µM. In addition, the activity change, negative = inhibition in assay [2] is -22.1%; in assay [3] it was -9.06%. The activity, negative = inhibition in assay [4] was -20.4%. Moreover, the Potency result in assay [7] and in assay [8] was “inactive” each time.
On to `NC(=O)N[C@H](CC(=O)O)C(=O)O`, for which the values for the Potency in [1], in assay [5] and in assay [6] were more than 11.4 µM, more than 46 µM and more than 9.22 µM, respectively. Moreover, the activity change, negative = inhibition in assay [2] was -2.2%; in assay [3] it was 0.469%. Further, the activity, negative = inhibition in assay [4] was -0.625%. The Potency entry in assay [7] and in assay [8] was “inactive” in each case.
On to `Cc1cc(Cl)ccc1Nc1sc(C(=O)c2cc3cc(Cl)ccc3o2)c(N)c1C#N`, for which the Potency in assay [1] is more than 11.4 µM; in [5], more than 46 µM; in [6], more than 9.22 µM; in assay [9], 1.26 µM (active). For the same compound, the values for the activity change, negative = inhibition in assay [2] and in assay [3] were -2.93% and 14.9%, respectively. Further, in assay [4], the activity, negative = inhibition is -13.7%. In addition, the Potency result in [7] and in [8] was “inactive” throughout.
`CN(C)CCCSc1nc2ccccc2[nH]1`: the Potency in [1] was more than 11.4 µM; in [5] it was more than 46 µM; in [6] it was more than 9.22 µM. Further, the figures for the activity change, negative = inhibition in assay [2] and in [3] were -0.00775% and -10.2%, respectively. For the same compound, in assay [4], the activity, negative = inhibition is 3.11%. Besides, the Potency entry in [7] and in [8] was “inactive” each time.
